# Efflux pump inh: inhibitors of Candida antifungal efflux pumps expressed in yeast | S. cerevisiae Candida pump triplex, Nile Red efflux | 330,000 tested, 0.44% active | inhibition, % at 10 µM;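 active = plate passing quality check with inhibition over a set limit, or well fluorescence over plate mean plus 4 SD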;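 note: Nile Red retained in pooled yeast measured as flow cytometry median fluorescence; 0% = buffer negative control and 100% = Enniatin B positive control; higher means more Nile Red kept so more efflux inhibition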
# CIT2 TOR yeast: alters CIT2-GFP fluorescence in TOR pathway yeast screen. S. cerevisiae CIT2-GFP strain, flow cytometry, 3 h; 100 means same as DMSO wells. GFP response vs DMSO, % at 10 µM. 320,000 tested, 0.065% active;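 active = GFP response relative to DMSO above a set limit, near the screen mean plus 3 SD, cut at about 150% in these data; inconclusive = Fewer than 70 cells measured for a yeast strain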;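 note: ratio of well median GFP fluorescence to mean of DMSO wells on the plate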
# AGP1-GFP MLPCN: yeast TOR pathway AGP1-GFP modulation; S. cerevisiae AGP1-GFP multiplex flow cytometry, 3 h; GFP as percent of DMSO wells; GFP response vs DMSO, % at 10 µM; 320,000 tested, 0.02% active; AID 2066;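 active = GFP response relative to DMSO above a set limit, near screen average plus 3 SD, cut at about 150% in these data; inconclusive = fewer than 70 cells counted for the yeast strain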;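 note: median GFP channel fluorescence of the gated AGP1 strain per well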
# LAP4-GFP MLPCN: yeast TOR pathway LAP4-GFP modulation. S. cerevisiae LAP4-GFP multiplex, flow cytometry GFP, 3 h; median GFP as percent of DMSO wells. GFP response vs DMSO, % at 10 µM. 320,000 tested, 0.34% active;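 active = GFP response vs DMSO above a set limit, about the screen mean plus 3 SD, cut at about 150% in these data; inconclusive = under 70 cell events counted for the yeast strain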
# MEP2-GFP yeast: yeast TOR pathway MEP2-GFP modulation; GFP response vs DMSO, % at 10 µM; AID 2016; S. cerevisiae MEP2-GFP strain, flow cytometry GFP, 3 h; 100% = DMSO control level; 330,000 tested, 0.51% active;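 active = GFP response versus DMSO above a set limit, roughly screen mean plus 3 SD, cut at about 180% in these data; inconclusive = fewer than 70 cells counted for a yeast strain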;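 note: median GFP fluorescence of the barcode-gated MEP2-GFP cells per well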
# RPL19A TOR yeast: yeast TOR pathway RPL19A-GFP modulation. AID 2025. percent response vs DMSO, % at 10 µM. S. cerevisiae RPL19A-GFP strain, flow cytometry, 3 h; active compounds read low. 330,000 tested, 0.3% active;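 active = percent response vs DMSO below 50%; inconclusive = fewer than 70 events counted for the yeast strain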;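 note: median channel GFP fluorescence of the barcoded RPL19A-GFP strain; ratio of sample median GFP to plate DMSO average so 100% = DMSO; lower means less RPL19A-GFP as with rapamycin TOR inhibition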
# * hit, by the source's call; ? = inconclusive; nt = no result given; [ ] = another dose, or the depositor's remark. Rows were chosen to be rich in hits. Some 1.3% of all compounds tested hit in one or more screens of this group.
SMILES,Efflux pump inh,CIT2 TOR yeast,AGP1-GFP MLPCN,LAP4-GFP MLPCN,MEP2-GFP yeast,RPL19A TOR yeast
COc1cc(C2N(Cc3ccccc3)CCN2Cc2ccccc2)ccc1OC(C)=O,0,?,?,84,497*[may fluoresce violet],42*[may fluoresce violet]
CCOCCCn1c(=NC(=O)c2cccnc2)c(C(=O)OCC)cc2c(=O)n3ccccc3nc21,0,?,24,100,196*[may fluoresce violet],43*[may fluoresce violet]
CCC1C(=O)Nc2ccccc2N1C(=O)COc1ccccc1 (configuration not stated),0,156*[may fluoresce green],116,104,106,94
C#CCOCCOCCOCCNc1nc(N2CCOCC2)nc(N2CCN(C(=O)[C@H](CO)n3cc([C@@H](N)C(C)C)nn3)CC2)n1,0,82,91,86,92,90
CCCCN(C(=O)CCC(=O)Nc1cc(C)on1)C(C(=O)NC1CCCC1)c1ccc(OCC)cc1 (configuration not stated),0,98,101,92,105,103
CCN(CC)N=Nc1[nH]nc2nc(C)cc(C)c12,0,157*,133,138,152,106
CC(=O)Nc1ccc(NC(=O)CSc2nnnn2-c2ccc(F)cc2)cc1,0,?,15,78,194*[may fluoresce violet],59
COc1cc(OC)cc(C(=O)NCC(=O)OCC(=O)C(C)(C)C)c1,0,?,17,78,484*[may fluoresce violet],73
COc1ccccc1C(=O)Nc1ccncc1,0,101,97,86,108,101
Cc1[nH]n(-c2nc(-c3ccc(Cl)cc3)cs2)c(=O)c1N=Nc1ccc(O)cc1,0,93,nt,100,100,91
Cc1onc(-c2ccccc2)c1C(=O)N1CCC(C)CC1,0,122,134,160*,221*,83
CC(=O)NCC(=O)NC(C(=O)Nc1ccc2c(c1)OCCO2)c1ccccc1 (configuration not stated),0,104,105,100,96,106
CC(NC(=O)c1cccc(N2CCCC2=O)c1)c1ccc2c(c1)OCCO2 (configuration not stated),0,?,?,74,354*[may fluoresce violet],30*[may fluoresce violet]
NC(=O)c1cccc(NC(=O)CCCCC(=O)Nc2cccc(C(N)=O)c2)c1,0,?,?,77,645*[may fluoresce violet],23*[may fluoresce violet]
COc1cc(C(=O)OCc2cccc(S(=O)(=O)N3CCOCC3)c2)ccc1OCC(C)C,1,95,95,94,100,97
COc1ccc(CN2C(=O)c3cccnc3C2=O)cc1S(=O)(=O)N1CCOc2ccc(Cl)cc21,0,91,99,102,111,98
COc1ccc2[nH]c3c(=O)n(CCCC(=O)NC4CCCCC4C)c(=S)[nH]c3c2c1 (configuration not stated),0,109,115,122,108,106
COC(=O)C1=C(C)NC(C)=C(C(=O)OC)C1c1ccc(-c2cccc([N+](=O)[O-])c2)o1,0,?,19,83,203*[may fluoresce violet],46*[may fluoresce violet]
O=C1Nc2ccccc2C1(O)c1ccccc1O (configuration not stated),0,?,?,?,?,31*[may fluoresce violet]
COCCNC(=O)Nc1ccc2c(c1)N(C)C(=O)c1ccccc1S2,0,102,98,101,107,95
COc1ccc(NC(=O)C2CCCC2)cc1S(=O)(=O)N1CCOCC1,0,96,93,88,97,91
Cn1nc(C(=O)Nc2ccc(S(=O)(=O)Nc3ncccn3)cc2)ccc1=O,0,100,110,104,99,102
COc1ccc(C2(CNS(=O)(=O)c3ccc(C)cc3)CCOCC2)cc1,0,?,22,96,191*[may fluoresce violet],50
C/C=C(\C)C(=O)Nc1cccc(C2=NOC3(C2)C[C@H](C(N)=O)N(C(=O)C(c2ccccc2)c2ccccc2)C3)c1 (some centres not stated),0,101,94,106,95,100
CC1CC(O)(CC(O)(c2ccccc2)c2ccccc2)C(C)CN1C (configuration not stated),0,?,?,75,251*[may fluoresce violet],65
Cc1ccc(S(N)(=O)=O)cc1NC(=O)c1ccc2c3c(cccc13)CC2,0,110,109,101,110,106
COc1ccc(Oc2nc(C)nc3c2oc2ccccc23)cc1,0,nt,91,98,99,97

# Assay outcomes from PubChem.
